Structures are written as SMILES. Records with an inconclusive call do not appear. Where a call stands in place of a potency, no number is given. Calls of active or inactive are those of the source. Calls come from the whole dose curve; as a rule, active = well fitted inhibition curve with a large enough effect; inconclusive = small, poorly fitted or top-dose-only effect; inactive = flat fitted curve, though single readings scatter.
Potency is the fitted concentration of half-maximal effect.

For the first assay, the system named is GB4. The assay can be described thus: qHTS profiling for inhibitors of Plasmodium falciparum proliferation (AID 504749). Note: nearly all actives have a fitted effect of over 60% in size. Particulars: P. falciparum in erythrocytes, SYBR Green DNA, 72 h; series mostly up to 28.7 µM. The method in brief: (§1)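 Parasite proliferation within erythrocytes, 72 h exposure. Endpoint: SYBR Green I fluorescence after overnight lysis at room temperature. Controls: 0.29 uM artemisinin, DMSO.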
In the case of `CN1C(C(=O)Nc2ccccn2)C(=O)c2sc(Cl)cc2S1(=O)=O` (stereo not drawn), the Potency result was “inactive”.
On the same count and under the same terms, the same measure for `CC(CC=O)CCCC(C)(C)O` (stereo not drawn): “inactive”; for `O=S(=O)(O)CC(S)CS` (stereo not drawn): “inactive”; for `CO/N=C(\C(=O)N[C@@H]1C(=O)N2C(C(=O)[O-])=C(C[n+]3cccc4c3CCC4)CS[C@H]12)c1csc(N)n1`: “inactive”.
The same measure, in the same setting: the same measure for `NCCO/C=C/[C@H](N)C(=O)O`: “inactive”.
The same measure, in the same setting: to `CCCCCCCCCCCC(=O)N(CCO)CCO` belongs “inactive”; to `CC(C)(COP(=O)(O)OP(=O)(O)OC[C@H]1O[C@@H](n2cnc3c(N)ncnc32)[C@H](O)[C@@H]1OP(=O)(O)O)C(O)C(=O)NCCC(=O)NCCS` (stereo partly drawn), “inactive”.
For the compound `O=P(O)(O)CP(=O)(O)O`, the Potency result is “inactive”.
Still for that read-out and setting: the same measure for `CC(C)(Oc1ccc(C2CCCc3ccccc32)cc1)C(=O)O` (stereo not drawn): “inactive”.
Same read-out and setting: to `CC(C)(CO)[C@@H](O)C(=O)NCCC(=O)NCCSSCCNC(=O)CCNC(=O)[C@H](O)C(C)(C)CO` belongs “inactive”; to `CCCOC(=O)c1ccccc1O`, “inactive”; to `C[Si](C)(C)O[Si](C)(C)C`, “inactive”.
The same measure, in the same setting: the same measure for `CC1C(=O)CC2C3(C)CCC2(C(C)C(=O)O)C(=O)C13` (stereo not drawn): “inactive”; for `C/C=C/C=C/C(=O)O`: “inactive”; for `O=C(O)CCC/C=C\C[C@@H]1[C@@H](/C=C/[C@@H](O)COc2cccc(C(F)(F)F)c2)[C@H](O)C[C@@H]1O`: “inactive”.
Regarding `O=C(O)[C@H]1CN(C/C=C/P(=O)(O)O)CCN1`, the Potency result is “inactive”.
Same read-out and setting: to `O=C(O)[C@H]1C(=CCO)O[C@H]2CC(=O)N12` belongs “inactive”.
Same read-out and setting: the same measure for `CCCC(=O)O`: “inactive”; for `OC[C@H]1O[C@@H]2O[C@H]3[C@H](O)[C@@H](O)[C@@H](O[C@H]4[C@H](O)[C@@H](O)[C@@H](O[C@H]5[C@H](O)[C@@H](O)[C@@H](O[C@H]6[C@H](O)[C@@H](O)[C@@H](O[C@H]7[C@H](O)[C@@H](O)[C@@H](O[C@H]1[C@H](O)[C@H]2O)O[C@@H]7CO)O[C@@H]6CO)O[C@@H]5CO)O[C@@H]4CO)O[C@@H]3CO`: “inactive”; for `Cc1c(Cl)cccc1Nc1ncccc1C(=O)O`: “inactive”.
Still for that read-out and setting: the same measure for `CCc1ncnc2cc(OC)c(OC)cc12`: “inactive”; for `CC/C(=C(/CC)c1ccc(OP(=O)(O)O)cc1)c1ccc(OP(=O)(O)O)cc1`: “inactive”; for `Cc1cccc(Nc2ncccc2C(=O)O)c1C`: “inactive”.
Regarding `CC1=CC(=C(c2ccc(N)cc2)c2ccc(N)cc2)C=CC1=N`, the Potency is 536 nM (active).
Take `ClC(Cl)Cl`: the Potency result was “inactive”.
Still for that read-out and setting: to `O=C(O)COc1ccc(CCNS(=O)(=O)c2ccccc2)s1` belongs “inactive”; to `C=Cc1ccc(S(=O)(=O)O)cc1`, “inactive”.
On to `CCCCO`, for which the Potency result is “inactive”.
Take `CC(C)(C)c1ccc2c(S(=O)(=O)O)c(C(C)(C)C)ccc2c1`: the Potency result is “inactive”.
The same measure, in the same setting: to `CNC(=O)OCc1cccc(COC(=O)NC)n1` belongs “inactive”.
Still for that read-out and setting: the same measure for `O=C(NCCNCC(O)COc1ccc(O)cc1)N1CCOCC1` (stereo not drawn): “inactive”.
The same measure, in the same setting: to `C=CC(C)(O)CC/C=C(\C)CCC=C(C)C` (stereo not drawn) belongs “inactive”; to `CO[C@H]1C[C@@H]2CC[C@@H](C)[C@@](O)(O2)C(=O)C(=O)N2CCCC[C@H]2C(=O)O[C@H]([C@H](C)C[C@@H]2CC[C@@H](OC(=O)C(C)(CO)CO)[C@H](OC)C2)CC(=O)[C@H](C)/C=C(\C)[C@@H](O)[C@@H](OC)C(=O)[C@H](C)C[C@H](C)/C=C/C=C/C=C/1C`, “inactive”.
Take `CNC(=O)c1c(I)c(C(=O)NCC(=O)Nc2c(I)c(C(=O)O)c(I)c(C(=O)NCCO)c2I)c(I)c(N(C)C(C)=O)c1I`: the Potency result was “inactive”.
On the same count and under the same terms, the same measure for `O=C(NNCS(=O)(=O)O)c1ccncc1`: “inactive”; for `COc1cc2c(cc1OC)[C@@H](Cc1cc(OC)c(OC)c(OC)c1)[N+](C)(CCCOC(=O)CC/C=C/CCC(=O)OCCC[N+]1(C)CCc3cc(OC)c(OC)cc3[C@H]1Cc1cc(OC)c(OC)c(OC)c1)CC2` (stereo partly drawn): “inactive”; for `CCCCCCCCCCCCCCCCCC[N+](C)(C)CCC[Si](OC)(OC)OC`: “inactive”.
The same measure, in the same setting: the same measure for `Nc1ncnc2c1ncn2CCOCP(=O)(O)O`: “inactive”; for `CC1=C(/C=C/C(C)=C/C=C/C(C)=C/C(=O)Oc2c(C)c(C)c3c(c2C)CC[C@@](C)(CCC[C@H](C)CCC[C@H](C)CCCC(C)C)O3)C(C)(C)CCC1`: “inactive”.

The next assay relates to HB3. The assay is described as above. Particulars: P. falciparum in erythrocytes, SYBR Green DNA, 72 h; series mostly up to 28.7 µM. The method in brief:
as §1
Turning to `CN1C(C(=O)Nc2ccccn2)C(=O)c2sc(Cl)cc2S1(=O)=O` (stereo not drawn), the Potency entry was “inactive”.
On the same count and under the same terms, to `CC(CC=O)CCCC(C)(C)O` (stereo not drawn) belongs “inactive”; to `O=S(=O)(O)CC(S)CS` (stereo not drawn), “inactive”; to `CO/N=C(\C(=O)N[C@@H]1C(=O)N2C(C(=O)[O-])=C(C[n+]3cccc4c3CCC4)CS[C@H]12)c1csc(N)n1`, “inactive”.
Same read-out and setting: the same measure for `NCCO/C=C/[C@H](N)C(=O)O`: “inactive”; for `CCCCCCCCCCCC(=O)N(CCO)CCO`: “inactive”.
On the same count and under the same terms, to `CC(C)(COP(=O)(O)OP(=O)(O)OC[C@H]1O[C@@H](n2cnc3c(N)ncnc32)[C@H](O)[C@@H]1OP(=O)(O)O)C(O)C(=O)NCCC(=O)NCCS` (stereo partly drawn) belongs “inactive”; to `O=P(O)(O)CP(=O)(O)O`, “inactive”; to `CC(C)(Oc1ccc(C2CCCc3ccccc32)cc1)C(=O)O` (stereo not drawn), “inactive”.
`CC(C)(CO)[C@@H](O)C(=O)NCCC(=O)NCCSSCCNC(=O)CCNC(=O)[C@H](O)C(C)(C)CO`: the Potency entry is “inactive”.
The same measure, in the same setting: the same measure for `CCCOC(=O)c1ccccc1O`: “inactive”; for `C[Si](C)(C)O[Si](C)(C)C`: “inactive”.
Still for that read-out and setting: the same measure for `CC1C(=O)CC2C3(C)CCC2(C(C)C(=O)O)C(=O)C13` (stereo not drawn): “inactive”; for `C/C=C/C=C/C(=O)O`: “inactive”.
Regarding `O=C(O)CCC/C=C\C[C@@H]1[C@@H](/C=C/[C@@H](O)COc2cccc(C(F)(F)F)c2)[C@H](O)C[C@@H]1O`, the Potency result is “inactive”.
Same read-out and setting: to `O=C(O)[C@H]1CN(C/C=C/P(=O)(O)O)CCN1` belongs “inactive”; to `O=C(O)[C@H]1C(=CCO)O[C@H]2CC(=O)N12`, “inactive”.
The same measure, in the same setting: to `CCCC(=O)O` belongs “inactive”.
The same measure, in the same setting: the same measure for `OC[C@H]1O[C@@H]2O[C@H]3[C@H](O)[C@@H](O)[C@@H](O[C@H]4[C@H](O)[C@@H](O)[C@@H](O[C@H]5[C@H](O)[C@@H](O)[C@@H](O[C@H]6[C@H](O)[C@@H](O)[C@@H](O[C@H]7[C@H](O)[C@@H](O)[C@@H](O[C@H]1[C@H](O)[C@H]2O)O[C@@H]7CO)O[C@@H]6CO)O[C@@H]5CO)O[C@@H]4CO)O[C@@H]3CO`: “inactive”.
For `Cc1c(Cl)cccc1Nc1ncccc1C(=O)O`, the Potency entry is “inactive”.
As for `CCc1ncnc2cc(OC)c(OC)cc12`, the Potency result is “inactive”.
Consider `CC/C(=C(/CC)c1ccc(OP(=O)(O)O)cc1)c1ccc(OP(=O)(O)O)cc1`, for which the Potency result was “inactive”.
Still for that read-out and setting: the same measure for `Cc1cccc(Nc2ncccc2C(=O)O)c1C`: “inactive”; for `CC1=CC(=C(c2ccc(N)cc2)c2ccc(N)cc2)C=CC1=N`: 8.91 µM (active).
The same measure, in the same setting: the same measure for `ClC(Cl)Cl`: “inactive”; for `O=C(O)COc1ccc(CCNS(=O)(=O)c2ccccc2)s1`: “inactive”; for `C=Cc1ccc(S(=O)(=O)O)cc1`: “inactive”.
On the same count and under the same terms, the same measure for `CCCCO`: “inactive”; for `CC(C)(C)c1ccc2c(S(=O)(=O)O)c(C(C)(C)C)ccc2c1`: “inactive”; for `CNC(=O)OCc1cccc(COC(=O)NC)n1`: “inactive”.
In the case of `O=C(NCCNCC(O)COc1ccc(O)cc1)N1CCOCC1` (stereo not drawn), the Potency entry was “inactive”.
Still for that read-out and setting: to `C=CC(C)(O)CC/C=C(\C)CCC=C(C)C` (stereo not drawn) belongs “inactive”; to `CO[C@H]1C[C@@H]2CC[C@@H](C)[C@@](O)(O2)C(=O)C(=O)N2CCCC[C@H]2C(=O)O[C@H]([C@H](C)C[C@@H]2CC[C@@H](OC(=O)C(C)(CO)CO)[C@H](OC)C2)CC(=O)[C@H](C)/C=C(\C)[C@@H](O)[C@@H](OC)C(=O)[C@H](C)C[C@H](C)/C=C/C=C/C=C/1C`, “inactive”.
Still for that read-out and setting: the same measure for `CNC(=O)c1c(I)c(C(=O)NCC(=O)Nc2c(I)c(C(=O)O)c(I)c(C(=O)NCCO)c2I)c(I)c(N(C)C(C)=O)c1I`: “inactive”; for `O=C(NNCS(=O)(=O)O)c1ccncc1`: “inactive”.
Same read-out and setting: the same measure for `COc1cc2c(cc1OC)[C@@H](Cc1cc(OC)c(OC)c(OC)c1)[N+](C)(CCCOC(=O)CC/C=C/CCC(=O)OCCC[N+]1(C)CCc3cc(OC)c(OC)cc3[C@H]1Cc1cc(OC)c(OC)c(OC)c1)CC2` (stereo partly drawn): “inactive”.
With `CCCCCCCCCCCCCCCCCC[N+](C)(C)CCC[Si](OC)(OC)OC`, the Potency result was “inactive”.
Turning to `Nc1ncnc2c1ncn2CCOCP(=O)(O)O`, the Potency result was “inactive”.
Still for that read-out and setting: to `CC1=C(/C=C/C(C)=C/C=C/C(C)=C/C(=O)Oc2c(C)c(C)c3c(c2C)CC[C@@](C)(CCC[C@H](C)CCC[C@H](C)CCCC(C)C)O3)C(C)(C)CCC1` belongs “inactive”.

The values are drawn from PubChem BioAssay (NCATS).
